Only some compounds are listed: those with a hit (about 1.8% of all), similar ones and a draw of the others.
GLP1R ag: agonists of human GLP-1 receptor | P43220 | HEK293 GLP-1R CRE-luciferase, luminescence, 4-6 h; cells express a hypersensitive GLP-1R form | Potency, µM (highest dose often 45.6 µM), most hits filed as activators | 0.007% of 380,000 active | AID 624172
RGS4 inhibitor: human RGS4 inhibition; P49798; Transcreener GDP fluorescence polarization, RGS4-accelerated GTP hydrolysis; Potency, µM (highest dose often 114 µM), most hits filed as inhibitors; 0.039% of 390,000 active; AID 504845; further: nearly all actives have a fitted effect of over 75% in size
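MLSMR compounds (23 nl, pin-transferred) preincubated 10 min at room temperature with a 500nM (2x) first reagent, then RGS4 at 900nM (2x) plus Transcreener GDP mix added; fluorescence polarization (620/688 nm) read before and after 90 min at 30 °C.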
PTHR1 ag: PTHR1 (human) receptor agonism; HEK293 GP2 PTHR1 cells, GloSensor cAMP luminescence, 1 h; Potency, µM (top dose mostly 115 µM), actives largely listed as activators; Q03431; 0.075% of 410,000 active; further: nearly all actives have a fitted effect of over 55% in size
Target sequence (Q03431 whole entry, looked up): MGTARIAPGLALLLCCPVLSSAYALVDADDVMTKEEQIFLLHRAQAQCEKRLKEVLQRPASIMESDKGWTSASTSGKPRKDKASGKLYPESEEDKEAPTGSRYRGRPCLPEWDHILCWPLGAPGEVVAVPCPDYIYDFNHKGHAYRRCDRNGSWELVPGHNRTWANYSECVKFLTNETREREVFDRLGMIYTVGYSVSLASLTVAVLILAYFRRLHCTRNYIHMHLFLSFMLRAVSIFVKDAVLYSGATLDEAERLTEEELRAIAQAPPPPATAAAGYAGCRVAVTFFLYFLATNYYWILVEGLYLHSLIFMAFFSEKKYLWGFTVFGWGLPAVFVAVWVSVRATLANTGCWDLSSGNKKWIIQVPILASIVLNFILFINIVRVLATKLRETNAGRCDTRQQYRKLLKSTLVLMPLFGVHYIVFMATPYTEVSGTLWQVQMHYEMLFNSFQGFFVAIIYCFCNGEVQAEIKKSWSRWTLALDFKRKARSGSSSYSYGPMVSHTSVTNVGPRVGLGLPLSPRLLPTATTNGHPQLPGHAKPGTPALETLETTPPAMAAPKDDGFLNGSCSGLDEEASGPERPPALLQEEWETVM
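HEK-293-derived GP2 cells expressing PTHR1 and a GloSensor cAMP reporter, 3,000/well, plated overnight, given luciferin plus IBMX (each 0.5 mM as added) for 1 h at 37 °C, then compound for 1 h at 37 °C. Luminescence was read after 15 min at room temperature.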
GCN5L2 inh: inhibitors of human GCN5L2 histone acetyltransferase; GCN5L2 HAT assay, ThioGlo1 CoA-SH fluorescence; Potency, µM (doses to about 58.9 µM), actives largely listed as inhibitors; 0.21% of 390,000 active
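Preincubate 20nM GCN5L2 with compound 15 min, RT → add 50uM ThioGlo1 + 75uM H3(1-25) + 70uM acetyl-CoA → read fluorescence 0 and 20 min. Primary qHTS; fluorescent artifacts likely.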
GLP-1R inv ag: acts as inverse agonist at human GLP-1 receptor; P43220; HEK293 GLP-1R CRE-luciferase, luminescence, 24 h; GLP-1R form is constitutively active; Potency, µM (doses to about 38.3 µM), most hits filed as inhibitors; 1.6% of 410,000 active; further: nearly all actives have a fitted effect of over 55% in size
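Inverse agonism was detected as reduced cAMP-driven luciferase luminescence after 24 h compound treatment. The cells were HEK293 clones expressing constitutively active human GLP-1R with the reporter. Reporter-only and GPR119 cell lines served as counterscreen controls.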
HEK293 tox: cytotoxicity counter-screen for GLP-1 receptor inverse agonists | HEK293 cAMP-luciferase reporter cells, luminescence, 24 h | Potency, µM (highest dose often 38.3 µM), hits mostly inhibitors | 0.13% of 410,000 active;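 further: loss of luciferase light is scored as toxicity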
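Cells in DMEM/10% Nu serum/1% pen-strep, 1536-well format. Pre-incubated 12 h, dosed with 23 nL compound, incubated a further 24 h. Luciferase detection, 12 min at room temp, luminescence.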
Large screens that a line does not name were inactive; ! = a repeat was not active. The call rests on the fitted dose curve; in most records, active means well fitted curve in the direction sought with a large enough effect; inconclusive means small, poorly fitted or top-dose-only effect, or another doubt; inactive means no such curve, though single readings can be large; an effect the other way counts as inactive or inconclusive.

COc1ccc(N2C(=O)/C(=C/c3ccc(C)o3)C(=O)NC2=S)cc1	RGS4 inhibitor inconclusive
COC(=O)C1=C(c2ccc(OCc3ccccc3)cc2)C[C@@H]2CC[C@H]1N2C(=O)NCc1ccc(C(C)(C)C)cc1	GLP-1R inv ag 4.5µM (no result: RGS4 inhibitor, GCN5L2 inh)
COc1c(C)cc(C(=O)C2CCCN(Cc3cnc(C)s3)C2)cc1C (stereo not given)	GLP-1R inv ag inconclusive
Cc1ccc(C)c(NC(=S)NC2CC3CCC(C2)N3Cc2ccco2)c1 (stereo not given)	GCN5L2 inh 2µM
CCC1OC(=O)CC(O)C(C)[C@@H](O[C@@H]2OC(C)[C@H](O[C@@H]3C[C@@](C)(O)C(O)C(C)O3)C(N(C)C)C2O)[C@H](CC=O)CC(C)C(=O)/C=C/C(C)=C/[C@@H]1COC1OC(C)C(O)C(OC)[C@@H]1OC (stereo not given in full)	none (no result: RGS4 inhibitor, PTHR1 ag, GLP-1R inv ag, HEK293 tox)
CN(C)CCN(C(=O)c1cc(Cl)sc1Cl)c1nc2ccc(F)cc2s1	GLP-1R inv ag inconclusive
CC(=O)N1CCN(CC(=O)Nc2ccc(C#N)c(Cl)c2)CC1	none
COc1c(C)cc(C(=O)C2CCCN(Cc3ccccn3)C2)cc1C (stereo not given)	GLP-1R inv ag 2.8µM, HEK293 tox inconclusive
COc1ccc(NC(=O)CN(c2ccc([N+](=O)[O-])cc2)S(=O)(=O)c2ccccc2)cc1	GLP-1R inv ag 6.3µM, HEK293 tox inconclusive
CCN(CC)S(=O)(=O)c1ccc(C)c(NCC(=O)Nc2ccc(C#N)c(Cl)c2)c1	GLP-1R inv ag 5.6µM
Cc1ccc(NC(=O)c2cc(S(=O)(=O)N3CCOCC3)c(Cl)cc2Cl)cc1	none (no result: GLP1R ag)
CN1CCN(c2ccc(Nc3ccnc4cc(Cl)ccc34)cc2)CC1	GLP-1R inv ag 2µM, HEK293 tox 3.5µM
C[C@]12C=CC(=O)C=C1CC[C@@H]1C2=CC[C@]2(C)[C@@H](C(=O)CN3CCN(c4cc(N5CCCC5)nc(N5CCCC5)n4)CC3)CC[C@@H]12	RGS4 inhibitor 11µM!
O=C1NC(=S)N(c2ccc(F)cc2)C(=O)/C1=C\c1ccoc1	RGS4 inhibitor inconclusive, GCN5L2 inh inconclusive
COC(=O)C1=C(c2cccc(OCc3ccccc3)c2)C[C@@H]2CC[C@H]1N2C(=O)NCc1ccccc1	HEK293 tox inconclusive
Cc1ccc2nc(N3CCN(C)CC3)[nH]c2c1	none
Clc1ccc([C@@H](OCCN2CCCCC2)c2ccccc2)cc1	none (no result: RGS4 inhibitor, PTHR1 ag, GLP-1R inv ag, HEK293 tox)
CC(C)OCCCNC(=O)c1c(N)n(Cc2cccs2)c2nc3ccccc3nc12	GLP-1R inv ag 11µM
O=[As]O[As]=O (stereo not given)	none (no result: RGS4 inhibitor, PTHR1 ag, GLP-1R inv ag, HEK293 tox)
CN(Cc1ccccc1)C(=O)c1ccc(NC(=O)C2CCN(C(=O)OC(C)(C)C)CC2)cc1	GLP-1R inv ag 5µM
O=[N+]([O-])/C=C/c1ccc2c(c1)OCO2	RGS4 inhibitor 1.5µM (no result: GLP1R ag, PTHR1 ag, GLP-1R inv ag, HEK293 tox)
COc1cc(-c2nc3ccc(Cl)cn3c2Nc2ccc3c(c2)OCCO3)ccc1O	GLP-1R inv ag inconclusive (no result: GLP1R ag)
Cc1cccc(CN2CCc3nc(N4CCN(c5ccccn5)CC4)ncc3C2)c1	GLP-1R inv ag inconclusive (no result: GLP1R ag)
CC(C)(C#CCN1CCCCC1)OCCOC(c1ccccc1)c1ccccc1	GLP-1R inv ag 5.6µM, HEK293 tox inconclusive
Cc1cccc(N2C(=O)NC(=O)/C(=C\C=C\c3ccco3)C2=O)c1	RGS4 inhibitor inconclusive, GLP-1R inv ag inconclusive
COc1cc2c(ccc3c4cc(OC)c(OC)cc4c[n+](C)c23)cc1O	HEK293 tox inconclusive (no result: GCN5L2 inh)
CC1CCCN(CCCNC(=O)c2ccc3c(c2)N(Cc2ccccc2F)C(=O)c2ccccc2S3(=O)=O)C1 (stereo not given)	GLP-1R inv ag inconclusive, HEK293 tox inconclusive
CCOc1ccc(-c2nc3ccc(-c4nc5ccc(N6CCN(C)CC6)cc5[nH]4)cc3[nH]2)cc1	GCN5L2 inh 11µM (no result: GLP1R ag, RGS4 inhibitor, PTHR1 ag, GLP-1R inv ag, HEK293 tox)
CN(N=O)c1cc(O)ccc1O	RGS4 inhibitor 24µM, GCN5L2 inh inconclusive (no result: GLP1R ag, PTHR1 ag, GLP-1R inv ag, HEK293 tox)
Cc1c(CCC(=O)N2CCCCC2)c(=O)oc2cc3occ(C(C)(C)C)c3cc12	none (no result: GLP1R ag)
CC12CCC3c4ccc(O)c([N+](=O)[O-])c4CCC3C1CCC2=O (stereo not given)	none (no result: RGS4 inhibitor, GCN5L2 inh)
Cc1ncc(CN2CCCC(C(=O)c3cccc(OC(C)C)c3)C2)s1 (stereo not given)	GCN5L2 inh 20µM
CCOC(=O)C1(c2ccccc2)CCN(CC(=O)Nc2ccc(C)cc2)CC1	GLP-1R inv ag 8.9µM
NS(=O)(=O)c1ccc(N=Cc2c(O)n(C3CCCCC3)c(=O)n(C3CCCCC3)c2=O)cc1	GLP-1R inv ag inconclusive
CCOC(=O)C1(c2ccccc2)CCN(CCC(=O)Nc2cccc(Br)c2)CC1	GLP-1R inv ag 3.2µM, HEK293 tox inconclusive
CCOc1cc(CNC(C)(C)CO)cc(Br)c1OCc1ccc(Cl)cc1Cl	GLP-1R inv ag 5µM, HEK293 tox inconclusive
